PubChem BioAssay AID504444 (National Center for Advancing Translational Sciences (NCATS), 2011)
The whole screen tested about 360,000 compounds, of which about 7,500 (2.1%) were called active. Another 20% or so got no clear call; they are omitted. Calls follow the shape of the dose curve; as a rule, active = well fitted inhibition curve with a large enough effect; inconclusive = small, poorly fitted or top-dose-only effect, or effect the other way; inactive = flat fitted curve, though single readings scatter. What follows is part of a selection rich in actives, with near analogues and random picks from the rest. Where a call stands in place of a potency, no number is given.

assay: Nrf2 qHTS screen for inhibitors; settings: A549 ARE-Fluc reporter, luciferase luminescence, 18-24 h; series mostly up to 46 µM; also: nearly all actives have a fitted effect of over 60% in size
How it was run: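 A549 ARE_Fluc cells, 5000/well, 5% FBS OPTI-MEM; compounds in dose-response, 18-24 h at 37 °C/5% CO2; CellTiter-Fluor viability read (Ex 405/Em 525), then BugLite luciferase luminescence = Nrf2 activity.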
Potency is read from the fitted curve at half-maximal effect.

Row | SMILES | Potency | activity change, negative = inhibition
1 | COC(=O)c1ccc(CNC(=O)Cn2cc(C)c(=O)[nH]c2=O)cc1 | inactive | –
2 | O=C(NCCNc1ccc([N+](=O)[O-])cc1Cl)c1ccccc1F | 16.4 µM (active) | –
3 | COc1ccc(N(C)S(=O)(=O)c2ccc3c(c2)CC(C)N3C(=O)C2CC2)c(OC)c1 (stereo not drawn) | inactive | –
4 | Cc1nc2nc(SCC(=O)N(Cc3ccccc3)C(C)C)nn2c(C)c1Cc1ccccc1Cl | – | 8.79% [at 9.27 µM] (inactive)
5 | COC(=O)c1c(NC(=O)CCN2CCOCC2)sc2c1CCCC2 | inactive | –
6 | O=S(=O)(Nc1ccc2nc(N3CCOCC3)sc2c1)c1ccccc1 | inactive | –
7 | CCCn1nnnc1NC(=O)COc1ccc(Cl)cc1C | 13 µM (active) | –
8 | O=S1(=O)N=C(Oc2cccc(Br)c2)c2ccccc21 | inactive | –
9 | COc1ccc(C(CNC(=O)c2cccc(NS(=O)(=O)c3ccc(C)c(F)c3)c2)N2CCCC2)cc1 (stereo not drawn) | inactive | –
10 | COc1ccc(CNC(=O)c2cc3c(s2)-c2ccccc2OC3)cc1 | inactive | –
11 | Cc1cc(=O)[nH]c(SCc2cccc(F)c2)n1 | inactive | –
12 | COc1cc(/C=C/C(=O)Nc2ccc(OC)c(S(=O)(=O)N3CCOCC3)c2)ccc1OCC#N | 9.2 µM (active) | –
13 | CS(=O)(=O)N(CC(=O)N1CCCC1)Cc1ccccc1 | inactive | –
14 | COc1ccccc1CNC(=O)c1ccc(CS(=O)c2ccccc2Cl)o1 (stereo not drawn) | inactive | –
15 | CC1CCN(S(=O)(=O)c2ccc(NC(=O)C3CC(=O)N(c4ccccc4)C3)cc2)CC1 (stereo not drawn) | 6.51 µM (active) | –
16 | Cc1nnc(N2CCC(C(=O)Nc3ccc(F)cc3)CC2)c2nn(-c3ccc(Cl)cc3)c(C)c12 | inactive | –
17 | CCOc1ccc(C(=O)c2cn(Cc3ccc(F)cc3)c3ccc(F)cc3c2=O)cc1 | inactive | –
18 | CC1(C)CCc2cc(S(=O)(=O)N3CCN(c4nc(-c5cccs5)nc5ccccc45)CC3)ccc2O1 | inactive | –
19 | O=c1c([N+](=O)[O-])cccn1Cc1ccc(F)cc1Cl | 25.9 µM (active) | –
20 | CCOC(=O)c1c(-c2ccc(OC)cc2)oc2ccc(OCc3ccc(C(=O)OC)cc3)cc12 | inactive | –
21 | Cc1ccc(N2C(=O)N3[C@@H]4c5ccccc5OC[C@@H]4[C@@H](c4ccccc4)[C@@]3(C)C2=O)cc1 | inactive | –
22 | COc1ccc(NC(=O)CN(C)CC(=O)Nc2cccc(C(F)(F)F)c2)cc1 | inactive | –
23 | O=C(O)CSc1nccc2ccccc12 | 16.4 µM (active) | –
24 | COc1ccc(-c2cc(-c3nc(-c4cc(OC)c(OC)c(OC)c4)no3)[nH]n2)c(OC)c1 | inactive | –
25 | O=C(CN1CCN(C2CCS(=O)(=O)C2)CC1)N1N=C(c2ccc(Cl)cc2)CC1c1ccco1 (stereo not drawn) | inactive | –
26 | O=C1OC(Oc2ccc(Br)cc2)(c2ccccc2)c2ccccc21 (stereo not drawn) | inactive | –
27 | COc1ccc(-c2csc(N3CCN(Cc4ccc5c(c4)OCO5)CC3)n2)cc1 | inactive | –
28 | CCOc1ccc(N(CC(=O)Nc2ccccc2F)S(=O)(=O)c2c(C)[nH]c(=O)[nH]c2=O)cc1 | inactive | –
